Data reported in PubChem BioAssay (NCI).
“And” between values parts separate entries of the source, which are not always exact repeats. Identical values can stand only once. About 83,000 compounds went through this panel and 20% of them were active in at least one assay; those are over-represented in the sample as a whole.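 In brief: 96-well plates, 48 h treatment, single concentration, percent growth endpoint.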 The source made the active and inactive calls. How the source made its calls: active means growth percent below 10; inactive means the rest.

Key:
Test in all cases: NCI-60 one-dose screen, 48 h (100 = growth as untreated, 0 = no growth, -100 = all killed)
Conditions in all cases: 10 µM unless noted
HCT-15 colon = system: HCT-15 colon
HT29 colon = system: HT29 colon
SNB-75 CNS = system: SNB-75 CNS
SNB-19 CNS = system: SNB-19 CNS
U251 CNS = system: U251 CNS
PC-3 prostate = system: PC-3 prostate
SK-MEL-5 melanoma = system: SK-MEL-5 melanoma
UACC-62 melanoma = system: UACC-62 melanoma
LOX IMVI melanoma = system: LOX IMVI melanoma
SK-MEL-28 melanoma = system: SK-MEL-28 melanoma

Measured: growth

CSc1ccc(/C(=N/N=C(N)N)c2ccc(Cl)cc2)cc1
active: HCT-15 colon 3.54% | HT29 colon -30.1% | SNB-75 CNS 1.16% | U251 CNS -13.5% | PC-3 prostate 8.76% | SK-MEL-5 melanoma -0.967% | UACC-62 melanoma 7.53% | LOX IMVI melanoma -42.5%
inactive: SNB-19 CNS 19.6% | SK-MEL-28 melanoma 48.8%

CC1=C(C)C(=O)C(Nc2cccc(C)c2)=C(Br)C1=O
inactive: HCT-15 colon 98.4% | HT29 colon 105% | SNB-75 CNS 67.7% | SNB-19 CNS 101% | U251 CNS 101% | PC-3 prostate 78.5% | SK-MEL-5 melanoma 90.5% | UACC-62 melanoma 94.4% | LOX IMVI melanoma 58.1% | SK-MEL-28 melanoma 115%

N#Cc1c(-c2cccs2)cc(-c2cnccn2)nc1SCC(=O)N/N=C/c1ccncc1
inactive: HCT-15 colon 106% | HT29 colon 109% | SNB-75 CNS 99.3% | SNB-19 CNS 101% | U251 CNS 105% | PC-3 prostate 96.4% | SK-MEL-5 melanoma 101% | UACC-62 melanoma 91.4% | LOX IMVI melanoma 101% | SK-MEL-28 melanoma 112%

C#C[C@]1(O)CC[C@H]2[C@@H]3CC=C4c5sc(Nc6cc(C)cc(C)c6)nc5CC[C@]4(C)[C@H]3CC[C@@]21C
active: HCT-15 colon -37.1% | HT29 colon 0.349% | U251 CNS 8.96% | PC-3 prostate -8.26% | SK-MEL-5 melanoma -42.5% | UACC-62 melanoma -16.4% | LOX IMVI melanoma -68.3% | SK-MEL-28 melanoma -37.9%
inactive: SNB-75 CNS 10.2% | SNB-19 CNS 14.8%

COc1cc(-c2nc(-c3ccccc3)[nH]c2-c2ccnc(NCCCNS(=O)(=O)c3ccc(C(F)(F)F)cc3)n2)ccc1Cl
inactive: HCT-15 colon 14.3% and 22.5% | HT29 colon 43.9% and 17.9% | SNB-75 CNS 58.6% and 67.5% | SNB-19 CNS 57.1% and 54.1% | U251 CNS 40.7% and 39.8% | PC-3 prostate 15.4% and 20.3% | SK-MEL-5 melanoma 22.4% and 52.3% | UACC-62 melanoma 56% and 44.9% | LOX IMVI melanoma 18.1% and 47.6% | SK-MEL-28 melanoma 63.1% and 44.4%

Cc1c(C(=O)/C=C/c2ccc(Cl)cc2)nnn1-c1ccc2oc(=O)ccc2c1
inactive: HCT-15 colon 87.3% | HT29 colon 101% | SNB-75 CNS 104% | SNB-19 CNS 96.3% | U251 CNS 96.7% | PC-3 prostate 92% | SK-MEL-5 melanoma 97.7% | UACC-62 melanoma 83.6% | LOX IMVI melanoma 80.7% | SK-MEL-28 melanoma 106%

CCc1cccc2c3c(sc12)C(c1ccc(F)cc1)C(C#N)=C(/N=C/c1ccc(Cl)cc1)O3 (configuration not stated)
inactive: HCT-15 colon 12.9% | SNB-75 CNS 34.8% | SNB-19 CNS 27.1% | U251 CNS 14.5% | PC-3 prostate 21.7% | SK-MEL-5 melanoma 32.4% | UACC-62 melanoma 23.8% | LOX IMVI melanoma 30.3% | SK-MEL-28 melanoma 61.9%
active: HT29 colon -18.9%

CC(=O)Nc1ccccc1-c1nc2ccccc2s1
inactive: HCT-15 colon 96.7% | HT29 colon 105% | SNB-75 CNS 69.8% | SNB-19 CNS 94.6% | U251 CNS 108% | PC-3 prostate 102% | SK-MEL-5 melanoma 99% | UACC-62 melanoma 94.3% | LOX IMVI melanoma 97.3% | SK-MEL-28 melanoma 112%

CN1CCN(Cc2ccc(NC(=O)c3cncc(C#Cc4cnc5ccc(NCCO)nn45)c3)cc2C(F)(F)F)CC1
inactive: HCT-15 colon 33.2%
active: HT29 colon -28% | SNB-75 CNS -90.5% | SNB-19 CNS 0.946% | U251 CNS -19.6% | PC-3 prostate 3.35% | SK-MEL-5 melanoma -22.2% | UACC-62 melanoma -32.7% | LOX IMVI melanoma -87.8% | SK-MEL-28 melanoma -24.4%

O=C(/C=C/c1cccc(F)c1)c1cccc(OCCCOc2cccc(C(=O)/C=C/c3cccc(F)c3)c2)c1
inactive: SNB-75 CNS 112% | SNB-19 CNS 65.1% | U251 CNS 34.5% | PC-3 prostate 36.9% | SK-MEL-5 melanoma 99.4% | UACC-62 melanoma 81.3% | SK-MEL-28 melanoma 106%
active: HCT-15 colon 9.37% | HT29 colon 9.59% | LOX IMVI melanoma -37.9%

O=C1[C@@H]2Cc3c([nH]c4ccccc34)[C@@H](c3ccc(Cl)cc3)N2C(=O)CN1C1CCN(Cc2c(F)cccc2F)CC1
active: HT29 colon -10.2%
inactive: HCT-15 colon 24.3% | SNB-75 CNS 25.9% | SNB-19 CNS 47.8% | U251 CNS 38% | PC-3 prostate 13.8% | SK-MEL-5 melanoma 48.8% | UACC-62 melanoma 40.7% | LOX IMVI melanoma 21.3% | SK-MEL-28 melanoma 64.8%

Clc1cccc(/C=N/Nc2nc(N/N=C/c3cccc(Cl)c3)nc(N3CCCCC3)n2)c1
inactive: HCT-15 colon 79.8% | HT29 colon 85.6% | SNB-75 CNS 102% | SNB-19 CNS 98.6% | U251 CNS 91.7% | PC-3 prostate 76% | SK-MEL-5 melanoma 80.6% | UACC-62 melanoma 79.2% | LOX IMVI melanoma 105% | SK-MEL-28 melanoma 96.2%

CC1(C)CC[C@]23CC[C@]4(C)[C@H](CC[C@@H]5[C@@]6(C)CC[C@H](N)C(C)(C)[C@@H]6CC[C@]54C)[C@H]2[C@H]1OC3
active: HCT-15 colon -52.2% | U251 CNS -47.9% | LOX IMVI melanoma -74.2%
inactive: HT29 colon 20.2% | SNB-75 CNS 99.5% | SNB-19 CNS 47.3% | PC-3 prostate 69.6% | SK-MEL-5 melanoma 87.7% | UACC-62 melanoma 94.6% | SK-MEL-28 melanoma 103%

CC(C)Sc1nc(-c2ccccc2)c(C#N)c(N2CCOCC2)n1
active: SNB-75 CNS 9.58%
inactive: HCT-15 colon 80.2% | HT29 colon 71.8% | SNB-19 CNS 69% | U251 CNS 44.8% | PC-3 prostate 82% | SK-MEL-5 melanoma 95.5% | UACC-62 melanoma 91.7% | LOX IMVI melanoma 35.6% | SK-MEL-28 melanoma 88.6%

CC[C@]12C=CCN3CC[C@]4(C(=C(C(=O)OC)C1)Nc1cc5c(cc14)[C@@H]1[C@H](O5)[C@@H](O)[C@@]4(CC)CC(C(=O)OC)=C5Nc6cc(O)ccc6[C@@]56CCN1C46)C32 (some centres not stated)
inactive: SNB-19 CNS 23.4% | PC-3 prostate 20.8% | UACC-62 melanoma 19% | SK-MEL-28 melanoma 17.4%
active: HCT-15 colon -44.6% | HT29 colon 4.53% | SNB-75 CNS -2.38% | U251 CNS 8.74% | LOX IMVI melanoma -83.8%

COc1cc2oc(-c3cccc(NC(=O)[C@@H](N)C(C)C)c3)cc(=O)c2c(OC)c1OC
inactive: HCT-15 colon 97.9% | HT29 colon 107% | SNB-75 CNS 124% | SNB-19 CNS 95.4% | U251 CNS 92.3% | PC-3 prostate 106% | UACC-62 melanoma 91.3% | LOX IMVI melanoma 94.4% | SK-MEL-28 melanoma 111%

CCOC(=O)c1ccc(NC2=C(Cl)C(=O)c3nc(C)ccc3C2=O)cc1
active: HCT-15 colon -48.5% | LOX IMVI melanoma 0.747%
inactive: HT29 colon 71.5% | SNB-75 CNS 70.1% | SNB-19 CNS 68.1% | U251 CNS 63.8% | PC-3 prostate 48% | UACC-62 melanoma 55.5% | SK-MEL-28 melanoma 55.2%

COc1ccc(/C=N/NC(=O)c2c(N)nn(C)c2Nc2ccccc2)cc1Oc1ccccc1
inactive: HCT-15 colon 87.7% | HT29 colon 110% | SNB-75 CNS 88.2% | SNB-19 CNS 88.4% | U251 CNS 93.6% | PC-3 prostate 74.9% | UACC-62 melanoma 83.8% | LOX IMVI melanoma 95.3% | SK-MEL-28 melanoma 102%

Cc1csc(/N=C(N)/N=C(\N)c2cccnc2)n1
inactive: HCT-15 colon 42.7% | HT29 colon 59% | SNB-75 CNS 41.7% | SNB-19 CNS 69.4% | U251 CNS 76.5% | PC-3 prostate 69.2% | UACC-62 melanoma 40.2% | LOX IMVI melanoma 74.7% | SK-MEL-28 melanoma 65.3%

O=C(COc1ccc(/C=C2\C(=O)Nc3cc(Cl)ccc32)cc1)Nc1ccc(Cl)cc1
inactive: HCT-15 colon 42.5% | HT29 colon 74.6% | SNB-75 CNS 78.9% | SNB-19 CNS 82.1% | U251 CNS 85.2% | PC-3 prostate 54.5% | UACC-62 melanoma 24.6% | LOX IMVI melanoma 44.8% | SK-MEL-28 melanoma 78.7%

N#Cc1c(-c2cccs2)c(C#N)c(=O)n(Cc2nc3ccccc3[nH]2)c1N
active: HT29 colon -93%
inactive: HCT-15 colon 98.2% | SNB-75 CNS 78.7% | SNB-19 CNS 101% | U251 CNS 94.2% | PC-3 prostate 97.4% | UACC-62 melanoma 90.5% | LOX IMVI melanoma 100% | SK-MEL-28 melanoma 110%

CCN(CC)CCOc1ccc(C(=C(C)c2ccc(OC)cc2)c2ccc(OCCN(CC)CC)cc2)cc1
inactive: SNB-75 CNS 30.5% | SNB-19 CNS 11.9% | PC-3 prostate 17%
active: HCT-15 colon -27.1% | HT29 colon -28.1% | U251 CNS -44.5% | UACC-62 melanoma -81.6% | LOX IMVI melanoma -77.9% | SK-MEL-28 melanoma -83.7%

COc1ccc(C(C)=C(c2ccc(OCCN3CCCCCC3)cc2)c2ccc(OCCN3CCCCCC3)cc2)cc1
active: HCT-15 colon -82.1% | HT29 colon -49.9% | SNB-75 CNS -12% | SNB-19 CNS -51.7% | U251 CNS -77.9% | PC-3 prostate -54.6% | UACC-62 melanoma -65.2% | LOX IMVI melanoma -84% | SK-MEL-28 melanoma -89.3%

COc1ccc(NC2=C(Br)C(=O)C(C)=C(C)C2=O)cc1OC
inactive: HCT-15 colon 97.9% | HT29 colon 111% | SNB-75 CNS 77.1% | SNB-19 CNS 84.9% | U251 CNS 84% | PC-3 prostate 69.7% | UACC-62 melanoma 88% | LOX IMVI melanoma 73.7% | SK-MEL-28 melanoma 112%

Oc1[nH]c2ccc(Cl)cc2c1N=Nc1nc(N=Nc2c(O)[nH]c3ccc(Cl)cc23)nc(N2CCCCC2)n1
inactive: HCT-15 colon 88.4% | HT29 colon 39.3% | SNB-75 CNS 95.3% | SNB-19 CNS 42.1% | U251 CNS 19.8% | PC-3 prostate 19.5% | UACC-62 melanoma 88.5% | LOX IMVI melanoma 24.6% | SK-MEL-28 melanoma 97.5%

Cc1[nH]c(C(=O)Nc2ccccc2OCc2cccc(C(=O)NC3CCNC3)c2)c(Cl)c1Cl (configuration not stated)
active: HT29 colon -47.7% | SNB-19 CNS 9.65% | U251 CNS -56.2% | LOX IMVI melanoma -85.1% | SK-MEL-28 melanoma -44.4%
inactive: HCT-15 colon 35.2% | SNB-75 CNS 73.6% | PC-3 prostate 59.1% | UACC-62 melanoma 75%

Brc1ccc2[nH]cc(-c3nn4cc(-c5nccs5)nc4s3)c2c1
active: SNB-75 CNS -1.58% | PC-3 prostate 9.64% | LOX IMVI melanoma 8.86%
inactive: HCT-15 colon 10.2% | HT29 colon 40.9% | SNB-19 CNS 61.1% | U251 CNS 61.3% | UACC-62 melanoma 79.3% | SK-MEL-28 melanoma 49.6%
